Measurements as given in the supplement of paper PMC11732987, “Enantioselective OTUD7B fragment discovery through chemoproteomics screening and high-throughput optimisation” (Communications Chemistry, 2025).

How the values were obtained:
Experiment in all cases: log2 ratio of Biotin-Ahx-Ub-VS probe labelling (fragment/DMSO); higher = less target engagement (more negative = stronger competition), active = hit call of the paper (q ≤ 0.05, log2 ratio ≤ -1)
Conditions in all cases: compound concentration: 200 uM; treatment time: 3 h
USP42 = target: T1, USP42 (UniProt Q9H9J4)
T1 sequence (whole entry): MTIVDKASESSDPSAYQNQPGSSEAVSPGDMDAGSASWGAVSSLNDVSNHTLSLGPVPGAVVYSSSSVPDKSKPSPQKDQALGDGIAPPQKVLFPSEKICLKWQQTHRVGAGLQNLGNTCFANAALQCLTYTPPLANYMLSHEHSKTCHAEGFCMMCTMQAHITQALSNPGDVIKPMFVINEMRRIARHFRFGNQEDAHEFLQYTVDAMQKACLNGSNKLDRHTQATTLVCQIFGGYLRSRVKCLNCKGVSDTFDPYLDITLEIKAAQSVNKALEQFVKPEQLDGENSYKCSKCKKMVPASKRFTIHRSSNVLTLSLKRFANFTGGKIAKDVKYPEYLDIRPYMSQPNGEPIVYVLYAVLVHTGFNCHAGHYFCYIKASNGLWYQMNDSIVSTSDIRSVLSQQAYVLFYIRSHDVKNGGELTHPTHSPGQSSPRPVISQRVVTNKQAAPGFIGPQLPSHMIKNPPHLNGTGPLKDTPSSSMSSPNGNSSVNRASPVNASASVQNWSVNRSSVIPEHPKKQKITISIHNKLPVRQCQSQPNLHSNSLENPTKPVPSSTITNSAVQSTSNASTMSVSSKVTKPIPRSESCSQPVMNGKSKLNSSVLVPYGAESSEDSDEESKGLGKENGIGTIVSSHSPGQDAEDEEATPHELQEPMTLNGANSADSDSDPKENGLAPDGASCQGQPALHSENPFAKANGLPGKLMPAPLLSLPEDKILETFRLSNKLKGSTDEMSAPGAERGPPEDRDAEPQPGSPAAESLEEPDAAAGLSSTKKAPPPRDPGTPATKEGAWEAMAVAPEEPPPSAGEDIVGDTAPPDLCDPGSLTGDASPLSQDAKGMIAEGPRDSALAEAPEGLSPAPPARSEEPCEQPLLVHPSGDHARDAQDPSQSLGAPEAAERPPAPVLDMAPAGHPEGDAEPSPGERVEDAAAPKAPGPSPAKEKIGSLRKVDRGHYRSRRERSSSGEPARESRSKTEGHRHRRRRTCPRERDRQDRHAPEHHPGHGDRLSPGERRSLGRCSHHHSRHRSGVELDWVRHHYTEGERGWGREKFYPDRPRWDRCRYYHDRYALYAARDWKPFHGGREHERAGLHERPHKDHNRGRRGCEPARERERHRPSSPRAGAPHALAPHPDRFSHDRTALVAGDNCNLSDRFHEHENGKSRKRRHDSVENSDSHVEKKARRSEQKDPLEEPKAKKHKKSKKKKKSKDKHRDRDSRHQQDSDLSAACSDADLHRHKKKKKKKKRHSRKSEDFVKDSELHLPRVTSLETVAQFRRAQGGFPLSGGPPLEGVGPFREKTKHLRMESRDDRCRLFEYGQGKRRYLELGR
Summary of the method: (§1)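 Each value is an average log2 ratio of fragment to vehicle, tested by unpaired t-test. The underlying Spectronaut label-free quantities were global-median-normalised, and only proteins with ≥2 unique peptides were included. Triplicate HEK293T lysate samples (495 µg) were exposed to fragment at 200 µM or vehicle for 3 h, then to Biotin-Ahx-Ub-VS at 0.5 µM final for 1 h, before NeutrAvidin enrichment of labelled DUBs, LysC and trypsin digestion, and diaPASEF LC-MS/MS.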

USP46 = USP46 (UniProt P62068)
Sequence of USP46 (P62068 whole entry): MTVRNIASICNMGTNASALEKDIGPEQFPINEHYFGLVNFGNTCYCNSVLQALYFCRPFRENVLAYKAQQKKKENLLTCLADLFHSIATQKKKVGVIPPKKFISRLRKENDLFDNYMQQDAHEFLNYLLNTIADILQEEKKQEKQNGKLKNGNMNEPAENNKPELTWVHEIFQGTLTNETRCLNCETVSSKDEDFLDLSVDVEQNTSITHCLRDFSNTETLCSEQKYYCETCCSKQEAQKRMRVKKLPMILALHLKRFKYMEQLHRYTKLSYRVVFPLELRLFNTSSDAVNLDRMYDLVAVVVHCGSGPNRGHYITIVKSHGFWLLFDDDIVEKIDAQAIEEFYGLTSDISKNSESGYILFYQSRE
Summary of the method: as §1

USP47 = target: T2, USP47 (UniProt Q96K76)
T2 sequence (whole entry): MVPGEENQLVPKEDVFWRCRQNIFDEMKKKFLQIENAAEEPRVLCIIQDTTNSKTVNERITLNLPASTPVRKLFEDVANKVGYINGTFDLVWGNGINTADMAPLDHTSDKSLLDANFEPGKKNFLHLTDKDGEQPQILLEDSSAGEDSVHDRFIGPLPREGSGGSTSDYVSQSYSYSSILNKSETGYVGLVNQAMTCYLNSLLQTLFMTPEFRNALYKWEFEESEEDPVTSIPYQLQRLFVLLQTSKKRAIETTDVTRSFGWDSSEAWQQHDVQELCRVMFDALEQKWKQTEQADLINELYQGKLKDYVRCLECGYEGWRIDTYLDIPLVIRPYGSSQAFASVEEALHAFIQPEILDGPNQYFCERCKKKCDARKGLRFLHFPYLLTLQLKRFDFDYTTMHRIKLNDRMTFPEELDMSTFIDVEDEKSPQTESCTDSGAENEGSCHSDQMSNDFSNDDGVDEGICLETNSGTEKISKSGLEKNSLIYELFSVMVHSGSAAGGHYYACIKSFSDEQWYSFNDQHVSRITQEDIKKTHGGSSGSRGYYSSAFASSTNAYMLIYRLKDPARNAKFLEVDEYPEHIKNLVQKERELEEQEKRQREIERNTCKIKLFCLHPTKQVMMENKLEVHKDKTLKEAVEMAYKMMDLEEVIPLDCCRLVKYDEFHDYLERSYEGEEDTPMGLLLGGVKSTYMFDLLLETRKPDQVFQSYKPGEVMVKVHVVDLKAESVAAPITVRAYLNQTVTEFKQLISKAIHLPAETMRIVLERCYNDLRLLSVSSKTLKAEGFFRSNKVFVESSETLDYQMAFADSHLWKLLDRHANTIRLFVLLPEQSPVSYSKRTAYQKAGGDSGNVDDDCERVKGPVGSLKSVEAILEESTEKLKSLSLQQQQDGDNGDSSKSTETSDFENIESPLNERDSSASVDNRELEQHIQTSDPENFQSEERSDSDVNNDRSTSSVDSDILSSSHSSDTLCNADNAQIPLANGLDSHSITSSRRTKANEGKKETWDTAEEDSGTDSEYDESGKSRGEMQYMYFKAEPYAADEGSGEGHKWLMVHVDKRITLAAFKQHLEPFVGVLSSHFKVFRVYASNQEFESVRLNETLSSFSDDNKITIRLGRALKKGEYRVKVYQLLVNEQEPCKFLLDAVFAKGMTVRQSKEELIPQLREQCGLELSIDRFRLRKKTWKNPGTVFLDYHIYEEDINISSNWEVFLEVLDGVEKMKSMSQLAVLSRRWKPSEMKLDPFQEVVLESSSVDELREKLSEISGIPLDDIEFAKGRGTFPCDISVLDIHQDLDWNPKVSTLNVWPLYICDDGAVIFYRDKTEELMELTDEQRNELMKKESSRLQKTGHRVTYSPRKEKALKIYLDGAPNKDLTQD
Summary of the method: as §1

USP48 = target: T3, USP48 (UniProt Q86UV5)
T3 sequence (whole entry): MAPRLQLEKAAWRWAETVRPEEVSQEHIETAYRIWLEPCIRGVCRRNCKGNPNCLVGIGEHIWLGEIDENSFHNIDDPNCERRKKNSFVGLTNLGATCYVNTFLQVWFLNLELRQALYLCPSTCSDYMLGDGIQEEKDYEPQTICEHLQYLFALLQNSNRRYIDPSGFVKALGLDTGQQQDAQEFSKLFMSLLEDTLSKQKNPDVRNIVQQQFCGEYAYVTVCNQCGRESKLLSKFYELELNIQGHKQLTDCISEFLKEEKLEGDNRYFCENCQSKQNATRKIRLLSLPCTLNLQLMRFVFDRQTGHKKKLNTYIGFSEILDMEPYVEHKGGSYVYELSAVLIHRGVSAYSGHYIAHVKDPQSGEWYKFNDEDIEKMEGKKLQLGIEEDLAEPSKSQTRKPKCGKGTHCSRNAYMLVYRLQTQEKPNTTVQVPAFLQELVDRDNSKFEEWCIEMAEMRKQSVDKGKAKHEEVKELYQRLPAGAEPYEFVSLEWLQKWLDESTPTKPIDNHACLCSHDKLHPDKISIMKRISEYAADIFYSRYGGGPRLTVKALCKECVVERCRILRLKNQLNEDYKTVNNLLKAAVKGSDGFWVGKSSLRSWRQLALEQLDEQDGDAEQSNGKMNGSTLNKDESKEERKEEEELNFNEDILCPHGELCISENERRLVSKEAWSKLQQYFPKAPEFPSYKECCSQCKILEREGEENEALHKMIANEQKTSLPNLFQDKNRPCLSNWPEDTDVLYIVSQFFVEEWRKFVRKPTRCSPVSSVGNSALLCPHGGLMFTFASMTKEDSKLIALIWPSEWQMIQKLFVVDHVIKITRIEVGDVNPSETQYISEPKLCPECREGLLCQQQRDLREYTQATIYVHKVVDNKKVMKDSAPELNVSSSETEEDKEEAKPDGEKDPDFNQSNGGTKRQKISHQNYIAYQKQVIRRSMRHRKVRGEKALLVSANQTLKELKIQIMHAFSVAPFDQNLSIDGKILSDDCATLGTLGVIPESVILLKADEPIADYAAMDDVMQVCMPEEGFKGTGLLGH
Summary of the method: as §1

USP5 = target: T4, USP5 (UniProt P45974)
T4 sequence (whole entry): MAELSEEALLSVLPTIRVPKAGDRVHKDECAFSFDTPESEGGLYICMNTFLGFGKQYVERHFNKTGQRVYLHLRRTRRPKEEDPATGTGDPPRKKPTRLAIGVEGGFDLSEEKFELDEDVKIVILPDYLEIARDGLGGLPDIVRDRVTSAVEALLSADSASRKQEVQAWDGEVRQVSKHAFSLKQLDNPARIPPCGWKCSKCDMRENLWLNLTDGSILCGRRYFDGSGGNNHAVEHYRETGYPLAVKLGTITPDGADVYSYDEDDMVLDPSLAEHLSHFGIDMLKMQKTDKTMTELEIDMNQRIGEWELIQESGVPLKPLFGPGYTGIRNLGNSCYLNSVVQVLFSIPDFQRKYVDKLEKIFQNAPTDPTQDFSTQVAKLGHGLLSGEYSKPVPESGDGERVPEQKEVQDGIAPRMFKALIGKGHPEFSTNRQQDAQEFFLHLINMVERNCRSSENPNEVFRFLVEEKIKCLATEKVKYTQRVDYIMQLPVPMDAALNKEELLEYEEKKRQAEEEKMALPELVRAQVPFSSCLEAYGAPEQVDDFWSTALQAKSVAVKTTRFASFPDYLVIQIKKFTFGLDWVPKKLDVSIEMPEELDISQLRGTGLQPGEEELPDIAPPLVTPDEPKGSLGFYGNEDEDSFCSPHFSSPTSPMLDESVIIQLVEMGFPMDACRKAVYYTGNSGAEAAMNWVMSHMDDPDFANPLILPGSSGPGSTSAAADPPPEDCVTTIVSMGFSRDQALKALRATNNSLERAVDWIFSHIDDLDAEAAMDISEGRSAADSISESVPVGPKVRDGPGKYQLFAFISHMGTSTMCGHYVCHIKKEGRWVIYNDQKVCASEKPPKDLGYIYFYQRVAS
Summary of the method: as §1

USP54 = USP54 (UniProt Q70EL1)
Sequence of USP54 (Q70EL1 whole entry): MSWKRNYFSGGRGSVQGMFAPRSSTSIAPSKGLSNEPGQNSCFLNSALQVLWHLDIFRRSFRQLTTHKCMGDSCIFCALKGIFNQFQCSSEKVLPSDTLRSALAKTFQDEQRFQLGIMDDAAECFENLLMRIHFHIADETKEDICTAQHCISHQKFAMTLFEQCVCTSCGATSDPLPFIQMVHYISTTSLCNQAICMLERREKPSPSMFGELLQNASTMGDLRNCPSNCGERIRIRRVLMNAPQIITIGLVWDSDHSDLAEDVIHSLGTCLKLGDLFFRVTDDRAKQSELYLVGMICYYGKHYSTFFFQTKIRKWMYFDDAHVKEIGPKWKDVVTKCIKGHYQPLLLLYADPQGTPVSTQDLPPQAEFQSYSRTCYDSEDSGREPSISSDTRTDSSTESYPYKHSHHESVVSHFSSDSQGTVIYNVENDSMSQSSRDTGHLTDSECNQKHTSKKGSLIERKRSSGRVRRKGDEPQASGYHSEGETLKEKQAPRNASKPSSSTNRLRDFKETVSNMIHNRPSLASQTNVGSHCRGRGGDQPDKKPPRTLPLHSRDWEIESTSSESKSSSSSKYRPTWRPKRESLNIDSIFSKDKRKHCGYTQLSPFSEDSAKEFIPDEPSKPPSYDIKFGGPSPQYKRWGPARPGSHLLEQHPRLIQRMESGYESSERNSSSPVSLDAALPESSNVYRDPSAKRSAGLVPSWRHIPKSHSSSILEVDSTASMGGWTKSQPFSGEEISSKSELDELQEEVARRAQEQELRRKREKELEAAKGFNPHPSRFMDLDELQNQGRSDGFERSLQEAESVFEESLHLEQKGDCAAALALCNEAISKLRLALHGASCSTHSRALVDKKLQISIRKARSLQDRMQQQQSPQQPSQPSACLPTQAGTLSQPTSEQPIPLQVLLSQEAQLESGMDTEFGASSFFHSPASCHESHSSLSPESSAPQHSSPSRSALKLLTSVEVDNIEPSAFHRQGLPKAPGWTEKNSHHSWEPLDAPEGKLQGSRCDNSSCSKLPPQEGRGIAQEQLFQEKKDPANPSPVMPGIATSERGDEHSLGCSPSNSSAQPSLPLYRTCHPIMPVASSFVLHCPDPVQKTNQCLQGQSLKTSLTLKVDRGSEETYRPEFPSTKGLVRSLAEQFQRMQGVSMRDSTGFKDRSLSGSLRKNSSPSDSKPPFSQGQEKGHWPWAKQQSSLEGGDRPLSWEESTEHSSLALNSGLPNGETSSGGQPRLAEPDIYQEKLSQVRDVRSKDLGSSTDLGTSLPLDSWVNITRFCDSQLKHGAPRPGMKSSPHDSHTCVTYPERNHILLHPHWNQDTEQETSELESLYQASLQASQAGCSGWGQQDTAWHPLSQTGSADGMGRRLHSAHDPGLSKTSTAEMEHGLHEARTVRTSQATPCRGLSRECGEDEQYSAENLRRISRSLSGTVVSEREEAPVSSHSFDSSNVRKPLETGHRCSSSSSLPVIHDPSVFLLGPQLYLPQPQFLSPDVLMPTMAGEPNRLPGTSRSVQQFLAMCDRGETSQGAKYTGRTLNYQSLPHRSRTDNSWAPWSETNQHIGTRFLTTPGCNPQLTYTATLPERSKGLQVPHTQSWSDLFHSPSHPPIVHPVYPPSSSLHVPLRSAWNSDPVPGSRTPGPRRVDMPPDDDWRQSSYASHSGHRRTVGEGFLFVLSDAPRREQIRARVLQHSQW
Summary of the method: as §1

USP7 = USP7 (UniProt Q93009)
Sequence of USP7 (Q93009 whole entry, looked up): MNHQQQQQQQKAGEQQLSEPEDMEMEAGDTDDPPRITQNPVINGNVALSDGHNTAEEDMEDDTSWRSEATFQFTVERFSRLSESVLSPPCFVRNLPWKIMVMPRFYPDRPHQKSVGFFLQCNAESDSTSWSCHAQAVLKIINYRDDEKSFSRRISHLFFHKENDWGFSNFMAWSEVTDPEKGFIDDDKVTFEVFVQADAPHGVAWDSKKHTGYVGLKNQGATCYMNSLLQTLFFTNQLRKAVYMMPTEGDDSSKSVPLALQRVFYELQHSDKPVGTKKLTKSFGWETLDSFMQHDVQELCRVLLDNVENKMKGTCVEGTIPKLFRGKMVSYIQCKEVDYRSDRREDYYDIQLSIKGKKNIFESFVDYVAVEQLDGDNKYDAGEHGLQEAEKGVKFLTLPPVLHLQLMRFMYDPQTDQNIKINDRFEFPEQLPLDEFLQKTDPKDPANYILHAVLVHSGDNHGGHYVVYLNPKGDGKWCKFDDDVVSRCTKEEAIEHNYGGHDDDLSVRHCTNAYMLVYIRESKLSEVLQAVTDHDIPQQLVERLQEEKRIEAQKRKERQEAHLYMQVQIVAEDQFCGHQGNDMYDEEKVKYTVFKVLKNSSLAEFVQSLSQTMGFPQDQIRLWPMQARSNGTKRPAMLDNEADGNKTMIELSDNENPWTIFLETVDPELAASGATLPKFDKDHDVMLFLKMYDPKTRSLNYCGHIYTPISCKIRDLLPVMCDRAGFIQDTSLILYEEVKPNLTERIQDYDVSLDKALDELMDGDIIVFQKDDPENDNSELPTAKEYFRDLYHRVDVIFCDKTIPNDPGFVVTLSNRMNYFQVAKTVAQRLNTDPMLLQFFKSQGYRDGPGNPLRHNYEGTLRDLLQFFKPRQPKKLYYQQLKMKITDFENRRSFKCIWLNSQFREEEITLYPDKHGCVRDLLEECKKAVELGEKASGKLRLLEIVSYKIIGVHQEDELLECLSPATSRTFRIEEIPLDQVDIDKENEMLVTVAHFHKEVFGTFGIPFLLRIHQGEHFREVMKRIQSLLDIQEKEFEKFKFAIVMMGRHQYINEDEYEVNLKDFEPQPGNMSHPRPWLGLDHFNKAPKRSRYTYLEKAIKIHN
Summary of the method: as §1

USP8 = target: T5, USP8 (UniProt P40818)
T5 sequence (whole entry): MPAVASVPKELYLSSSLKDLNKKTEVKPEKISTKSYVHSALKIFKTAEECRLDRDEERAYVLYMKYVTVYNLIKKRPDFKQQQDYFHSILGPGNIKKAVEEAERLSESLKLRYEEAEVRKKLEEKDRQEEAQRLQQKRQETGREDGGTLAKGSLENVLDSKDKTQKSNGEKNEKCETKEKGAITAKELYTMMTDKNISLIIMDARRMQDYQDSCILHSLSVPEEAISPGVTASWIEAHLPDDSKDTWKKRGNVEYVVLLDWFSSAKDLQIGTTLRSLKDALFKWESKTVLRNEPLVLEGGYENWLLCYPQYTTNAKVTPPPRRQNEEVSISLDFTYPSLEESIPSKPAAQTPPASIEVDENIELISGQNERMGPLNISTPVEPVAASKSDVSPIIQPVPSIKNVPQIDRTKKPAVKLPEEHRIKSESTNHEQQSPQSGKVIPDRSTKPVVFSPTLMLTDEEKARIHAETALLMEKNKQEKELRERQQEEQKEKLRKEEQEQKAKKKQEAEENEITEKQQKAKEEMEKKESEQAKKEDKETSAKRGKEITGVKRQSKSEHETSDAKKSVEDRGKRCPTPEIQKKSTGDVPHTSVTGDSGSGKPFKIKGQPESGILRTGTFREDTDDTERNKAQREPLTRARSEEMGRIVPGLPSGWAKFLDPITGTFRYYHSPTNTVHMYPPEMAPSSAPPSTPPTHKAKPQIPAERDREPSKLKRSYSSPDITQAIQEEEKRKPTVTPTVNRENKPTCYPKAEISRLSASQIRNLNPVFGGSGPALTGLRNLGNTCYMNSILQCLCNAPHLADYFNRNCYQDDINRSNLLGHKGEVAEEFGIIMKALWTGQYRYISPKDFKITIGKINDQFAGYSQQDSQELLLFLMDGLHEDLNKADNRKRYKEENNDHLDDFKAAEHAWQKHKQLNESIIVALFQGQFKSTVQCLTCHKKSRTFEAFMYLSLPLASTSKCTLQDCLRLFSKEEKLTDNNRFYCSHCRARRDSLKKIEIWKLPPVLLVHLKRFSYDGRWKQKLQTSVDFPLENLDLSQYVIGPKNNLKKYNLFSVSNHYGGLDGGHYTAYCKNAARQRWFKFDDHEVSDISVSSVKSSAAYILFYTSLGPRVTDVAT
Summary of the method: as §1

USP9X = USP9X (UniProt Q93008)
Summary of the method: as §1

UniProt O00487 = target: UniProt O00487
Sequence of UniProt O00487 (O00487 whole entry): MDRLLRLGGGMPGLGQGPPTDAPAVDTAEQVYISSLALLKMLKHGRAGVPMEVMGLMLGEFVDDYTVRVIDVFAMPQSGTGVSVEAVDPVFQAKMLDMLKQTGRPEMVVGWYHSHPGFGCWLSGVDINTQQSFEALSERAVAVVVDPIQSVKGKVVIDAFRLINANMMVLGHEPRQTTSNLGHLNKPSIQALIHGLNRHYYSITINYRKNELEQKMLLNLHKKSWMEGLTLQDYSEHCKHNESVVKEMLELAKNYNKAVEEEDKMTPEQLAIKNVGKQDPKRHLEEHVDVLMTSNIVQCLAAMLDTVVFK
Summary of the method: as §1

Measured: log2 ratio of Biotin-Ahx-Ub-VS probe labelling

Cc1ccccc1CN(C)C(=O)CCl
active: USP7 -1.57
inactive: USP42 -0.263 | USP46 -0.653 | USP47 -1 | USP48 -0.83 | USP5 -0.152 | USP54 1.1 | USP8 -0.825 | USP9X -0.836 | UniProt O00487 -0.14
